Bioassay records: PubChem, National Center for Advancing Translational Sciences (NCATS)
A selection: hits, their analogues and other compounds. The true share with any hit is near 9%.
HTT ATP protect: protects HTT-Q103 PC12 cells, measured by ATP. PC12 HTT-Q103 induced, cytoprotection, ATP luminescence, 40 h. Potency, µM (top dose mostly 56.4 µM), inactives show cytoprotection (ATP increase), hits mostly activators. AID 1471. 0.14% of 230,000 active; note: % of control where 0% means no effect; nearly all actives have a fitted effect of over 45% in size
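Readout: ATPlite luminescence (ATP level). Model: stable PC12, inducible Htt exon1 Q103-GFP. Inducer: tebufenozide, 100 nM final. Compounds: dose series. No G418 in medium.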
KinaseGlo FLuc: blocks Kinase-Glo luciferase, a counter-screen artifact. 0.28% of 200,000 active. Kinase-Glo luciferase, ATP luminescence, 8 min. AID 1379. Potency, µM (highest dose often 38.3 µM), inactives show at the top dose activity change, negative = inhibition, actives largely listed as inhibitors. Q27757; note: % is set by controls: 0 for no effect and ±100 for the full control effect; nearly all actives have a fitted effect of over 60% in size
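Luminescence was the read-out, taken after 8-minute incubation at ambient temperature. Luciferase turned over luciferin with 10 uM ATP in imidazole pH 7.2 buffer containing KCl, MgCl2, Tween 20 and BSA.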
Lamin A splicing: changes lamin A minigene splicing in HeLa cells | HeLa LMNA splicing GFP/RFP minigene ratio, 48 h | Potency, µM (top dose mostly 46.1 µM), without a hit: top-dose ratio change, negative = inhibition, actives largely listed as inhibitors | 0.01% of 200,000 active | AID 1487; active = well fitted inhibition curve with a large enough effect in the signal ratio, with a control signal flat, not every such curve was filed as active; inconclusive = small, poorly fitted or top-dose-only effect, or effect the other way, or a change in a side signal; the % refers to the signal ratio; note: % is set by controls: 0 for no effect and ±100 for the full control effect
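S3 HeLa stable clones carrying a lamin A-EGFP splicing minigene plus DsRed2 were seeded at 600 cells/well in Opti-MEM with 2% FBS, pin-dosed and incubated 48 h at 37°C. Acumen cytometry (488 nm) gave the GFP/RFP total-intensity ratio.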
HPGD inh: inhibitors of human 15-hydroxyprostaglandin dehydrogenase (HPGD); purified HPGD, NADH fluorescence kinetic, PGE2 substrate; 4.3% of 150,000 active; AID 894; Potency, µM, for the others: at the top dose activity change, negative = inhibition, most hits filed as inhibitors; P15428; active = well fitted inhibition curve with a large enough effect, not every such curve was filed as active; inconclusive = small, poorly fitted or top-dose-only effect, or another doubt; inactive = no such curve, though single readings can be large or run the other way; note: % is set by controls: 0 for no effect and ±100 for the full control effect
Target sequence (P15428 whole entry, looked up): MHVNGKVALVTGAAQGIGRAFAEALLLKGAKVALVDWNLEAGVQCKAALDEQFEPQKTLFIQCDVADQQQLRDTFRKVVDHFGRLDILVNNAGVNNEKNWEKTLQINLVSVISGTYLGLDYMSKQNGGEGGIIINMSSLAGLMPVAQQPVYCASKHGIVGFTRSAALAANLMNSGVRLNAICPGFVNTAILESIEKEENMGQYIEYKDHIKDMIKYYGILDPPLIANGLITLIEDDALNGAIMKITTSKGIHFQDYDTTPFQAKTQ
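NADH formation kinetics: reaction with 30 uM PGE2 and 1 mM NAD+ (final), 20 nM enzyme, Tris-HCl pH 8 with Tween 20, after 15 min compound preincubation at room temperature. Fluorescence change, last versus first of five reads.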
HTT aggregate: mutant huntingtin aggregation inhibition; PC12 HttQ103-GFP aggregates, Acumen cytometry, 40 h; Potency, µM (series often up to 46.1 µM), for inactives: top-dose activity change, negative = inhibition, actives largely listed as inhibitors; 1.1% of 220,000 active; note: % is set by controls: 0 for no effect and ±100 for the full control effect; nearly all actives have a fitted effect of over 60% in size
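Inducible Q103 Huntingtin exon 1–GFP PC12 line, 1500 cells/well in phenol red free DMEM with 5% equine and 5% calf serum. Tebufenozide 100 nM induced expression; compounds titrated; aggregates quantified by cytometry.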
ALDH1A1 inh: inhibitors of human aldehyde dehydrogenase 1A1. P00352. Purified ALDH1A1, NADH fluorescence, propionaldehyde substrate. Potency, µM (top dose mostly 75.3 µM), inactives show at the highest dose activity, negative = inhibition, most hits filed as inhibitors. 7.3% of 220,000 active. AID 1030; active = well fitted inhibition curve with a large enough effect, not every such curve was filed as active; inconclusive = small, poorly fitted or top-dose-only effect, or another doubt; inactive = no such curve, though single readings can be large or run the other way;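 note: plate controls were no enzyme wells and a reference inhibitor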
Target sequence (P00352 whole entry, looked up): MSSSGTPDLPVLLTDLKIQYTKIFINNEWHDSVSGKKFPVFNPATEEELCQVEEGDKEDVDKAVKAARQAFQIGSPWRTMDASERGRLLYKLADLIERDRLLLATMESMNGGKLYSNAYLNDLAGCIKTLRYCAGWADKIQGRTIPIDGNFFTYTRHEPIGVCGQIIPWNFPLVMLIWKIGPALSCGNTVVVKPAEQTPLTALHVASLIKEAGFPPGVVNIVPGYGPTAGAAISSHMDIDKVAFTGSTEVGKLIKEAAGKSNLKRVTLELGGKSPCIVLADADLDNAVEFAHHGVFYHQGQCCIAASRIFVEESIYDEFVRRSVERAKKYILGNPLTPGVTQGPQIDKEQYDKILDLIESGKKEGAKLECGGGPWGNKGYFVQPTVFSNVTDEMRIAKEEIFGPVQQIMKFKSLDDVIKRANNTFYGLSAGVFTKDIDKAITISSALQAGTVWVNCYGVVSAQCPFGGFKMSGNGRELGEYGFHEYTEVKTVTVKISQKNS
The depositor's hits bear a star; u = inconclusive; x = no result shown; [ ] = another dose, or the depositor's remark. Unless noted, calls come from the whole dose curve; as a rule, active = well fitted curve in the direction sought with a large enough effect; inconclusive = small, poorly fitted or top-dose-only effect, or another doubt; inactive = no such curve, though single readings can be large; an effect the other way counts as inactive or inconclusive. Potency is the fitted concentration of half-maximal effect.

SMILES	HTT ATP protect	KinaseGlo FLuc	Lamin A splicing	HPGD inh	HTT aggregate	ALDH1A1 inh
Cc1ccccc1NC(=S)NC(NC(=O)COc1ccccc1)C(Cl)(Cl)Cl (configuration not stated)	-54%	x	u	x	u	u
CCOC(=O)/C(=C\c1ccc(OC(F)F)cc1)C1=Nn2c(nnc2-c2ccc(Cl)cc2)SC1	x	3%	u	14µM*	u	14µM*
CCN(CC)c1ccc(/C=N/NC(=O)C(O)c2ccccc2)cc1 (configuration not stated)	-6%[10 µM]	-1%	-1%[46 µM]	x	5%[9.22 µM]	u
CC(=O)NC(Cc1cccc(F)c1)C(=O)NC1CCN(c2ncccc2[N+](=O)[O-])CC1 (configuration not stated)	17%[10 µM]	-1%	8%[9.22 µM]	x	17%[9.22 µM]	-12%
Cc1[nH]c(=S)c(C#N)c(C)c1C(=O)Nc1ccccc1	-18%	-1%	7%	22µM*	8%	u
CCOc1ccccc1C1C(C(N)=O)=C(C)Nc2nc(CCCO)nn21 (configuration not stated)	-16%	1%	4%	-11%	11%	-1%
CC(C)N(C(=O)CSc1nc2ccccc2n1-c1ccccc1)C(C)C	-67%	-4%	-1%	-14%	-22%	u
Cc1ccc(Cl)c2c1NC(=O)C2(O)CC(=O)c1ccc(Br)cc1 (configuration not stated)	2%	1%	10%	-9%	u	u
Clc1cccc(-c2nnc3sc(-c4ccc5c(c4)OCO5)nn23)c1	-4%[0.074 µM]	x	5%	x	5%	20µM*
CC(C)NC(C(=O)Nc1cc(Cl)cc(Cl)c1)c1ccccc1 (configuration not stated)	5%	-4%	-5%	-17%	2%	11µM*
CNC(=O)CSc1nnc(COc2ccc([N+](=O)[O-])cc2)n1C	-35%	-2%	x	x	-4%	-6%
CCN(CC(=O)NC(=O)NCc1ccco1)Cc1nc2ccccc2c(=O)[nH]1	-12%	-3%	18%	-24%	7%	10µM*
CCOC(=O)C1=C(C)NC(=S)N(C=O)C1c1ccccc1 (configuration not stated)	-2%[10 µM]	3%	1%[46 µM]	x	4%	2µM*
CC1(C)CC(=O)C(N=Nc2cc(C(F)(F)F)ccc2Cl)=C(O)C1	13%[10 µM]	-1%	1%[46 µM]	x	24%	1.4µM*
CCN(CC)S(=O)(=O)c1ccc(C(=O)NCc2cccs2)cc1	-32%	-3%	4%	-16%	4%	-7%
CN1CCC(N(C)C(=O)/C=C/c2cn(-c3ccccc3)nc2-c2cccs2)CC1	-50%	1%	u	x	u	u
COc1cccc(/C=N/NC(=O)C(=O)N2CCCC2)c1O	13%	u	-12%	u	12%	1%
CCc1cccc2c1NC(=O)C21N2CCCC2C(C(=O)c2ccc3ccccc3c2)C12C(=O)Nc1ccccc12 (configuration not stated)	-18%[10 µM]	1%	-1%	-7%	-28%	20µM*
CCCOc1ccc(N2C(=O)CC(SC(=NCC)Nc3cccc(F)c3)C2=O)cc1 (configuration not stated)	2%[10 µM]	3%	1%	-12%	-21%	-3%
O=C1N=C(N2CCN(c3ccccc3)CC2)S/C1=C\c1cn[nH]c1-c1ccccc1	x	-2%	-7%	u	-10%	5%
COc1cccc2c1C(=O)C=C(C)C2=O	9%[0.074 µM]	3%	u	-5%	14µM*	u
CCn1nnnc1-c1ccc(OC)c(S(=O)(=O)Nc2ccc(S(N)(=O)=O)cc2)c1	-16%	0%	-15%[46 µM]	x	-6%	u
COCCn1c(N)c(C(=O)NS(=O)(=O)c2ccc(C)cc2)c(=O)[nH]c1=O	-30%[10 µM]	-1%	x	x	17%	16µM*
COC(=O)c1c(-c2ccccc2)c[nH]c1C	x	x	x	x	22µM*	x
Cc1nc(NC(C)c2ccccc2)c2oc3ccccc3c2n1 (configuration not stated)	-29%	-3%	u	-26%	13µM*	-14%
SMILES	HTT ATP protect	KinaseGlo FLuc	Lamin A splicing	HPGD inh	HTT aggregate	ALDH1A1 inh
COC(=O)c1sc(=S)n(-c2cc(F)ccc2F)c1N	-12%[0.074 µM]	-2%	8%[0.0737 µM]	28µM*	5%	25µM*
Cc1ccc(C(=O)N[C@H](C(=O)OCc2cc(=O)oc3cc(C)ccc23)C(C)C)cc1	20%[1.9 µM]	0%	-6%	-11%	-14%	3%
CC(=O)c1cc(-c2ccccc2)n(CC(=O)Nc2ccc(C)c(C)c2)c1C	15%[10 µM]	-4%	u	-8%	-6%	8%
S=c1nc[nH]c2c1sc1nc(N3CCOCC3)c3c(c12)CCCC3	-71%	2%	u	x	14%	1.4µM*
CCNc1nc(N)nc(Oc2ccc(OCCOc3ccccc3)nn2)n1	4%	5%	-8%	25µM*	-8%	2%
COc1ccc(OC)c(-n2nnnc2SCC(=O)N2CCN(C(=O)c3ccco3)CC2)c1	15%[10 µM]	-1%	1%[46 µM]	x	24%[9.22 µM]	u
COc1cc(OC)cc(C(=O)NNC(=S)Nc2ccccc2OC)c1	x	13%	9%	-10%	-20%	22µM*
COc1ccc(N=Cc2cc(Cc3ccccc3Cl)cc([N+](=O)[O-])c2O)cc1OC	35µM*	-1%	x	x	22µM*	7.1µM*
COc1ccc(Oc2ncc3nc(C)c(=O)n(CCc4ccccc4)c3n2)cc1	-5%	1%	x	-5%	x	0.22µM*
C/C=C(\C)CN1CCN(c2cc(C)ccc2C)CC1	-2%	-7%	5%	-15%	u	16µM*
CC(=O)OCC1(C)CN(c2ccccc2)N(C(C)=O)C1=O (configuration not stated)	-34%	-2%	x	x	-8%	u
O=C(Cc1ccccc1)Nc1ccc(N2CCCC2)cc1	3%	-7%	2%	-9%	2%	u
CCSc1nnc(NC(=O)CSc2nnc(-c3c[nH]c4ccccc34)n2CC)s1	10%[10 µM]	1%	-19%	-23%	4%	u
O=C(CSc1nnc(SCc2cccc3ccccc23)s1)N/N=C/c1c[nH]c2ccccc12	12%[10 µM]	2%	u	-9%	-1%	14µM*
S=C(NCCN1CCOCC1)Nc1ccc(Nc2ccccc2)cc1	-23%	3%	x	x	11%	-1%
COC(=O)c1cc(C(=O)OC)n(Cc2ccc(F)cc2)c1C	36%	2%	x	x	14%	-6%
O=S(=O)(Nc1cccc(-c2cn3cccnc3n2)c1)c1ccc(F)cc1	x	1%	u	u	20%	u
CCOC(=O)C(=NCC1CCCO1)NNc1cc(Cl)ccc1Cl (configuration not stated)	8%[10 µM]	x	x	x	-5%[9.22 µM]	x
COc1ncc2nc(CCc3ccccc3)c(=O)n(C3CC3)c2n1	-62%	-3%	x	-20%	x	19µM*
O=C(c1ccc(NC(=S)Nc2ccc(Cl)c(Cl)c2)cc1)N1CCCC1	18%[10 µM]	1%	-14%	11µM*	1%	u
